Test in all cases: NCI-60 one-dose screen, 48 h (100 = growth as untreated, 0 = no growth, -100 = all killed)
In one test the test system is HCT-15 colon. Conditions: 10 µM unless noted.
Another test has as its system HT29 colon. Conditions: 10 µM unless noted.
A further test relates to SNB-75 CNS. Conditions: 10 µM unless noted.
Another test relates to SNB-19 CNS. Conditions: 10 µM unless noted.
For a further test, the system named is U251 CNS. Conditions: 10 µM unless noted.
A further test relates to SK-MEL-5 melanoma. Conditions: 10 µM unless noted.
The subject of the next test is UACC-62 melanoma. Conditions: 10 µM unless noted.
Another test has as its system LOX IMVI melanoma. Conditions: 10 µM.
A further test deals with SK-MEL-28 melanoma. Conditions: 10 µM unless noted.
A further test concerns SK-MEL-2 melanoma. Conditions: 10 µM unless noted.
For the next test, the system named is SN12C renal. Conditions: 10 µM unless noted.
The subject of the next test is UO-31 renal. Conditions: 10 µM unless noted.
The test system of the next test is TK-10 renal. Conditions: 10 µM unless noted.
The next test deals with ACHN renal. Conditions: 10 µM unless noted.
The next test relates to CAKI-1 renal. Conditions: 10 µM unless noted.
The subject of a further test is CCRF-CEM leukemia. Conditions: 10 µM unless noted.
The next test relates to MOLT-4 leukemia. Conditions: 10 µM unless noted.
The subject of a further test is A498 renal. Conditions: 10 µM unless noted.
A further test concerns EKVX NSCLC. Conditions: 10 µM unless noted.
The subject of a further test is PC-3 prostate. Conditions: 10 µM unless noted.

Compounds without any hit were thinned out: in the full panel of roughly 83,000, 20% have a hit.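 Each cell line was grown in a 96-well plate and treated with one concentration of compound for 48 hours. Values below 10 were considered active.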 A number with no mark means an inactive call. Calls of active or inactive are those of the source.

On to `NC(=O)OCCO`, for which the growth in the test with HCT-15 colon is 108%; with HT29 colon it was 99%; with SNB-75 CNS, 110%; in the test on SNB-19 CNS, 108%; in the test on U251 CNS, 97.4%; in the test with SK-MEL-5 melanoma it was 95.4%. Moreover, the growth was 100% in the test with UACC-62 melanoma; 94.6% in the test with LOX IMVI melanoma; 113% in the test on SK-MEL-28 melanoma; 100% in the test on SK-MEL-2 melanoma; 105% in the test with SN12C renal; 87.7% in the test on UO-31 renal. Moreover, the growth was 98.8% in the test on TK-10 renal; 113% in the test on ACHN renal; 99.6% in the test with CAKI-1 renal; 99.5% in the test on CCRF-CEM leukemia; 97.7% in the test on MOLT-4 leukemia.

In the case of `CC(CO)(CO)C(=O)O`, the growth was 100% in the test with HCT-15 colon; 102% in the test with HT29 colon; 97.4% in the test on SNB-75 CNS; 105% in the test on SNB-19 CNS; 102% in the test with U251 CNS; 97.3% in the test with SK-MEL-5 melanoma. The growth in the test on UACC-62 melanoma is 103%; in the test on LOX IMVI melanoma, 97.9%; in the test with SK-MEL-28 melanoma it was 110%; in the test on SK-MEL-2 melanoma it was 108%; with SN12C renal, 105%; in the test on UO-31 renal, 98.6%. The growth with TK-10 renal was 103%; in the test on ACHN renal it was 103%; in the test with CAKI-1 renal it was 99%; with A498 renal it was 85.3%; in the test with CCRF-CEM leukemia it was 93.5%; in the test with MOLT-4 leukemia, 108%.

For the compound `CCOC(=O)C1(N)CCCCC1`, the growth was 112% in the test with HCT-15 colon; 104% in the test with HT29 colon; 91.8% in the test with SNB-75 CNS; 96.5% in the test with SNB-19 CNS; 99.1% in the test on U251 CNS; 106% in the test on SK-MEL-5 melanoma. In addition, the growth in the test with UACC-62 melanoma was 105%; in the test with LOX IMVI melanoma it was 102%; in the test with SK-MEL-2 melanoma, 106%; in the test on EKVX NSCLC, 97.5%; in the test on SN12C renal it was 93.1%; in the test on UO-31 renal, 79.6%. Besides, the growth in the test with TK-10 renal is 96.3%; in the test on ACHN renal, 104%; with CAKI-1 renal, 88.2%; with A498 renal it was 173%; in the test with CCRF-CEM leukemia it was 98.1%; in the test with MOLT-4 leukemia, 107%.

`NC(=O)c1cc2c3ccccc3ccn2c1-c1ccccc1`: the growth with HCT-15 colon was 4.13% (active); with HT29 colon, 7.35% (active); in the test with SNB-75 CNS, 59.9%; in the test with U251 CNS it was 16.1%; in the test with PC-3 prostate it was 37.3%; with SK-MEL-5 melanoma, -34.2% (active). Also, the growth in the test on UACC-62 melanoma was 31.7%; in the test on LOX IMVI melanoma it was 20%; in the test with SK-MEL-28 melanoma, 105%; in the test on SK-MEL-2 melanoma, -7.59% (active); in the test with EKVX NSCLC, 14.5%; with SN12C renal, 28.5%. Besides, the growth is 32.2% in the test on UO-31 renal; 47.7% in the test with TK-10 renal; 23.6% in the test on ACHN renal; -9.87% (active) with CAKI-1 renal; 34.4% with A498 renal; 2.84% (active) in the test on CCRF-CEM leukemia. For the same compound, in the test with MOLT-4 leukemia, the growth is 7.02% (active).

Turning to `Nc1ccccc1SC1CC(=O)N(c2ccc(Cl)c(Cl)c2)C1=O` (centres undefined), the growth was 118% in the test with HCT-15 colon; 96.2% in the test on HT29 colon; 79.9% in the test with SNB-75 CNS; 96.6% in the test on SNB-19 CNS; 103% in the test with U251 CNS; 104% in the test on SK-MEL-5 melanoma. Further, the growth in the test with UACC-62 melanoma is 87.6%; in the test on LOX IMVI melanoma, 98.5%; in the test on SK-MEL-28 melanoma it was 108%; with SK-MEL-2 melanoma, 12.9%; in the test with EKVX NSCLC it was 86.4%; in the test on SN12C renal it was 115%. For the same compound, the growth was 72.6% in the test with UO-31 renal, 137% in the test on TK-10 renal, 108% in the test with ACHN renal and 109% in the test with MOLT-4 leukemia.

Consider `Clc1cccc(Cl)c1C1CSc2ccccc2N=C1c1ccccc1` (centres undefined), for which the growth with HCT-15 colon is 54.7%; with HT29 colon it was 26.8%; in the test with SNB-75 CNS, 64.9%; with SNB-19 CNS, 97.4%; in the test on PC-3 prostate it was 55%; in the test with SK-MEL-5 melanoma, 86.8%. For the same compound, the growth in the test with LOX IMVI melanoma was -4.86% (active); in the test on SK-MEL-28 melanoma, 90.4%; with SK-MEL-2 melanoma, 90.2%; in the test with UO-31 renal, 55.3%; with TK-10 renal, 117%; with ACHN renal, 76.8%. For the same compound, the growth with CCRF-CEM leukemia was -12.9% (active); in the test with MOLT-4 leukemia, 20.1%.

Consider `Cc1ccc(C(C)C)c(OCC(=O)O)c1`, for which the growth is 101% in the test on HCT-15 colon; 109% in the test on HT29 colon; 99.3% in the test with SNB-75 CNS; 104% with SNB-19 CNS; 96.1% with U251 CNS; 100% with SK-MEL-5 melanoma. For the same compound, the growth in the test with UACC-62 melanoma is 100%; in the test on LOX IMVI melanoma it was 102%; in the test on SK-MEL-28 melanoma, 106%; in the test with SK-MEL-2 melanoma, 118%; in the test with SN12C renal, 100%; in the test on UO-31 renal it was 97%. Further, the growth in the test on TK-10 renal is 107%; in the test with ACHN renal, 112%; in the test with CAKI-1 renal, 110%; with A498 renal, 73.6%; in the test on CCRF-CEM leukemia, 96.8%; in the test on MOLT-4 leukemia, 111%.

For the compound `Cc1[nH]n(-c2ccccc2)c(=O)c1C=NC(=S)C(N)=S`, the growth in the test with HT29 colon is 111%; in the test with SNB-75 CNS, 87.5%; in the test with SNB-19 CNS, 96.8%; with U251 CNS it was 100%; in the test with PC-3 prostate it was 85.8%; with SK-MEL-5 melanoma it was 99.3%. Besides, the growth with UACC-62 melanoma was 93%; in the test on LOX IMVI melanoma, 99.7%; with SK-MEL-28 melanoma, 110%; in the test on SK-MEL-2 melanoma, 109%; in the test on EKVX NSCLC, 103%; in the test on SN12C renal, 105%. For the same compound, the growth is 85.2% in the test on UO-31 renal; 125% in the test with TK-10 renal; 100% with ACHN renal; 97.2% in the test with CAKI-1 renal; 93.8% in the test on A498 renal; 94.1% in the test with CCRF-CEM leukemia. In addition, in the test with MOLT-4 leukemia, the growth was 102%.

Values taken from PubChem BioAssay (NCI).
